Source: PubChem BioAssay (National Center for Advancing Translational Sciences (NCATS))
Most compounds without a hit are left out; they make up all but 6% or so of the library.
D1 antag: human D1 dopamine receptor antagonism | P21728 | HEK293 TREx D1 cells, calcium flux, dopamine EC80; hits give low values | activity change, negative = inhibition, % at 10 µM | 360,000 compounds, 3.2% hits | AID 504652; in the data active means activity change below about -30%
Target sequence (P21728 whole entry, looked up): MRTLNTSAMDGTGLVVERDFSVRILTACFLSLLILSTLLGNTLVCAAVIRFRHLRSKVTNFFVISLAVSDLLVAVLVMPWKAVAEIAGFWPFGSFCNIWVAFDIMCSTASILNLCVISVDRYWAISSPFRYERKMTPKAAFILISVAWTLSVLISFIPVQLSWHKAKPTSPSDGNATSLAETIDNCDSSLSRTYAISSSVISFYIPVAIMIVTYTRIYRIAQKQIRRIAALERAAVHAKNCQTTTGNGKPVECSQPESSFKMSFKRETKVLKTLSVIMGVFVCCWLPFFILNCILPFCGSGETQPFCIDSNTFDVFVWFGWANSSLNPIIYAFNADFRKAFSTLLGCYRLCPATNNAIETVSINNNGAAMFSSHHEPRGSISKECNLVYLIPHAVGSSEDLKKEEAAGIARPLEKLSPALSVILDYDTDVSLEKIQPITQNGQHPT
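Cells carrying a force-coupled, tetracycline-inducible human D1 receptor report calcium flux. Each well gets a 10 s baseline, compound with 180 s monitoring, then an EC80 dopamine stimulus with a second 180 s kinetic read.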
D1 agonist: human D1 receptor agonism. P21728. activation, % at 2 µM. AID 504660. HEK293 T-REx D1 cells, calcium flux, agonist mode. 360,000 compounds, 1% hits; in the data active means activation above about 30%
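Agonism was scored from calcium flux recorded over 180 s (1 read/s) after pintool compound addition, following a 10-cycle baseline. Cells were inducible force-coupled HEK293 TREx D1, plated overnight at 30 C and loaded with no-wash calcium dye.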
D3 antag: D3 dopamine receptor (human) antagonism; D3R cells, DiscoveRx beta-arrestin luminescence, antagonist mode; hits give low values; max response, negative = inhibition, %; 360,000 compounds, 2.5% hits; in the data active means max response below about -50%; inconclusive means no clear call, values can overlap the other calls
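Cells plated overnight at 1500 cells/well, then exposed to library compounds with dopamine controls for 90 minutes at 37 degrees C. DiscoveRx reagent added for 30–60 minutes at room temperature; luminescence read, quantitative HTS format.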
D3 ag: activates the human D3 dopamine receptor; P35462; AID 652048; max activation, %; 410,000 compounds, 0.58% hits; D3R DiscoveRx beta-arrestin cells, luminescence, 90 min; in the data active means max activation above about 30%
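Agonist-mode cell screen: cells plated at 1500/well and incubated overnight at 37 °C, then exposed to library compounds for 90 min at 37 °C. Detection reagent was added for 30–60 min at room temperature, and luminescence was read.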
D1 PAM: potentiators of human D1 dopamine receptor; HEK293 TREx D1 cells, calcium flux, dopamine EC20 potentiation; potentiation, % at 10 µM; 360,000 compounds, 0.036% hits; AID 504651; in the data active means potentiation above about 30%
Large screens that a line does not name were inactive; ! = not confirmed by another sample.

COC(=O)c1ccc(C2c3c(oc4ccc(C)cc4c3=O)C(=O)N2Cc2ccc3c(c2)OCO3)cc1 (centres undefined)	none (no result: D3 antag)
O=C(CN1CCOCC1)c1c[nH]c2ccccc12	none
CCOc1ccc(NC(=O)c2ccncc2)cc1	none
CCCN(CC(=O)Nc1ccccc1OC)C(=O)CCNC(=O)c1ccccc1OC	none
Cc1cc(NC2CCCCC2)nc(NCc2ccccc2)n1	D1 agonist 55
Cc1n[nH]c(=S)n1/N=C/c1ccc(OCc2ccc(Cl)cc2)cc1	D1 antag -34, D3 antag inconclusive
O=C1CCCC/C=C\C[C@H](CC(=O)N(CCO)Cc2ccccc2)C(=O)N2CCC[C@@H]2CO1	none (no result: D1 antag, D1 agonist, D1 PAM)
CCOC(=O)c1c(C)[nH]c(C)c1S(=O)(=O)NCC(=O)Nc1cccc(C(F)(F)F)c1	D1 antag -40 (no result: D3 antag)
O=C(Nc1ccc2ccccc2c1)c1ccccc1O	D1 antag -34
N=c1c2c(-c3ccccc3)c(-c3ccccc3)n(Cc3ccco3)c2ncn1Cc1ccccc1	D1 agonist 35.3
Cc1ccc(S(=O)(=O)CCC(=O)Nc2nnc(-c3cccs3)o2)cc1	none
CSc1cccc(NC(=O)N2CCN(C)CC2)c1	none
O=C(/C=C/c1cccc([N+](=O)[O-])c1)Nc1ccc(NC(=O)c2cccs2)cc1	D1 antag -78, D3 antag inconclusive
N#Cc1c(F)cccc1N1CCN(Cc2ccc3c(c2)OCO3)CC1	D1 antag -37, D3 antag -91 (no result: D1 PAM)
Cc1ccccc1CNC(=O)C1CCCCN1S(=O)(=O)c1ccc(F)cc1 (centres undefined)	D1 antag -32 (no result: D3 antag)
CCOC(=O)c1ccc(NC(=S)N(CCCN2CCN(C)CC2)Cc2cccs2)cc1	none
CCOCCCNC(=O)CCc1nnc2ccc(N3CCN(c4cccc(OC)c4)CC3)nn12	none (no result: D3 antag)
CCCn1c2ccccc2c2cnn(CC(=O)NCCCN3CCN(c4ccccc4)CC3)c(=O)c21	D3 antag -83
O=C(NCc1ccncc1)c1ccc(S(=O)(=O)Nc2ccccc2)cc1	none
NC(=O)CC(NC(=O)c1ccccc1)c1ccc(NC2CCN(Cc3ccccc3)CC2)c([N+](=O)[O-])c1 (centres undefined)	none
Cc1cccc(NC(=O)C2CCCN(S(=O)(=O)c3cccc4nonc34)C2)c1 (centres undefined)	none
CC1(C(=O)NS(=O)(=O)c2cccc(C#N)c2)CCN1C(=O)c1ccccc1 (centres undefined)	none (no result: D1 antag, D1 agonist, D1 PAM)
O=C(NCc1ccccc1)C(CCc1ccccc1)n1c(=O)c(-c2ccccc2)nc2ccccc21 (centres undefined)	D3 antag -71 (no result: D1 antag, D1 agonist, D1 PAM)
Cc1ccc(NC(=O)C[n+]2cc(-c3ccccc3)n3c2CCC3)cc1	D3 antag -111
CN1CCN(CCCNC(=O)CCC(=O)N2CCOc3ccccc32)CC1	none
COc1ccccc1NC(=O)NNC(=O)c1cc2ccccc2cc1O	D1 antag -34
CC(=O)c1ccc(N2CCN(C(=O)Nc3ccc(C(C)C)cc3)CC2)cc1	D1 antag -47
CC(=O)c1c(C)[nH]c(C(=O)COC(=O)c2cccnc2Cl)c1C	D1 antag -33
CCC(=O)N1CCc2cc(CNS(=O)(=O)c3ccc(C(C)C)cc3)ccc21	none (no result: D3 antag)
COc1ccc(OC)c(CNc2ncc(-c3ccc(F)cc3)n2C)c1	D1 antag -55.0, D3 antag inconclusive
CN(C(=O)COC(=O)C1CCN(S(=O)(=O)c2c(Cl)cccc2Cl)CC1)c1ccccc1	D1 antag -32
CN(C)S(=O)(=O)c1ccc(N2CCCC2)c(C(=O)Nc2ccc(F)cc2F)c1	none
Cc1ccnc(N/C=C(/NC(=O)c2ccccc2)C(=O)NN)n1	none
CC1(C)CC(=O)C(C2C3=C(CC(C)(C)CC3=O)OC3=C2C(=O)CC(C)(C)C3)=C(O)C1	none
S=c1[nH]nc(-c2cc(-c3ccccc3)n[nH]2)n1/N=C/c1ccc(Cl)c(Cl)c1	none
CN1OC[C@@H]2CN(S(=O)(=O)c3ccccc3)[C@H](c3ccc(-n4ccnc4)cc3)C[C@@H]21	none (no result: D1 antag, D1 agonist, D1 PAM)
CCn1c(C)nc2cc(C(=O)NN=Cc3ccc([N+](=O)[O-])cc3)ccc21	none (no result: D1 antag, D1 agonist, D1 PAM)
O=c1oc(CCCO)cc2ccc(C#Cc3ccsc3)cc12	none (no result: D1 antag)
CCCCN(C)C(=O)C1CCC(CNS(=O)(=O)c2ccc3c(c2)CC(C)N3C(C)=O)CC1 (centres undefined)	D1 antag -36!
CN(C)c1cccc(CNC(=O)c2ccc3sc([C@@H]4O[C@H](CO)[C@H](O)[C@H](O)[C@H]4O)nc3c2)c1	D3 antag -101.1 (no result: D1 antag, D1 agonist, D1 PAM)
Cc1cc(C)c2c(N)c(-c3nnc(SCc4ccc(Cl)cc4)n3C)sc2n1	D1 antag -39
CC(=O)N1CCCC1c1nc2ccccc2n1Cc1ccccc1C (centres undefined)	none (no result: D3 antag)
CCN1C(=O)CCN(C2CCCC2)c2nc(Nc3ccc(C(=O)NC4CCN(C)CC4)cc3OC)ncc21	none (no result: D1 antag, D1 agonist, D1 PAM)
Cc1cc(NC(=O)/C=C/c2ccc(F)cc2)n(-c2nc3ccccc3[nH]2)n1	D1 antag -35.8
O=C(CSc1oc(-c2ccc(F)cc2)nc1S(=O)(=O)c1ccccc1)NC1CCCCC1	none (no result: D3 antag)
CCOC(=O)c1[nH]c(Cc2[nH]c(C(=O)OCC)c(C)c2CCC(=O)OC)c(CCC(=O)OC)c1C	D1 antag -55
COc1ccc(Br)cc1C1CC(=O)N2CN(C)CSC2=C1C#N (centres undefined)	none
O=C(NCC1COc2ccccc2O1)c1ccc(NC(=O)c2ccco2)cc1 (centres undefined)	D1 antag -30.2
O=C(CN(C(=O)CNS(=O)(=O)c1ccccc1)c1ccc(F)cc1)NCc1ccco1	none (no result: D1 PAM)
CCc1ccccc1N1CSC2=C(C#N)C(c3cc(OC)c(OC)cc3OC)CC(=O)N2C1 (centres undefined)	D3 antag -68
Cc1ccc(-n2c(SCC(=O)NCc3ccco3)nc3c([nH]c4ccccc43)c2=O)cc1	D3 antag -50.5
COc1ccc(Cn2c(=O)[nH]c3cc(C(=O)NC4CCN(Cc5ccccc5)CC4)ccc32)cc1	D3 antag -67
CCCOC(=O)c1ccc(Cn2nnc3sc4c(c3c2=O)CCC(C)C4)cc1 (centres undefined)	none (no result: D3 antag)
Cc1cccc(CCNC(=O)C2CCN(c3ncnc4c3nc3n4CCCCC3)CC2)c1	none (no result: D3 antag)
O=C(Nc1ccc(Br)cc1)c1cccc(S(=O)(=O)Nc2ccccn2)c1	D1 antag -62
COCCCNC(=S)Nc1ccc(C)cc1[N+](=O)[O-]	none
O=C(CN1C(=O)NC2(CCCC2)C1=O)Nc1cccc(Cl)c1Cl	none (no result: D1 PAM)
Cn1cnc([N+](=O)[O-])c1S(=O)(=O)Oc1cccc2ccccc12	D3 antag -96.6 (no result: D1 antag, D1 agonist, D1 PAM)
Cc1ccc2c(c1)[C@@H]1CN(C)CC[C@@H]1N2S(=O)(=O)c1ccc([N+](=O)[O-])cc1	D1 agonist 60, D3 antag -107
